The sample as a whole holds a higher share of hits than the screen did.
Shiga inhibitor – inhibitors of Shiga toxin in Vero cells; Vero cells, Shiga toxin protein synthesis inhibition reporter; inhibition, % at 38.7 µM; hit rate 9.2% among 290,000; in the data active means inhibition mostly above about 28%, no sharp cut-off; inactive means mostly below about 43%; further: 0% is about no effect
LmPK inh – blocks Leishmania mexicana pyruvate kinase activity; hit rate 0.37% among 290,000; AID 1721; Potency, µM (doses to about 57.5 µM), inactives show at the top dose activity change, negative = inhibition, hits mostly inhibitors; purified LmPK, Kinase-Glo ATP luminescence, 1 h; active means well fitted curve in the direction sought with a large enough effect; inconclusive means small, poorly fitted or top-dose-only effect, or another doubt; inactive means no such curve, though single readings can be large; an effect the other way counts as inactive or inconclusive; further: potency means the concentration at half of the fitted maximal effect; on the % scale 0 is the no-effect control and ±100 the full control effect
Target sequence (Q27686 whole entry, looked up): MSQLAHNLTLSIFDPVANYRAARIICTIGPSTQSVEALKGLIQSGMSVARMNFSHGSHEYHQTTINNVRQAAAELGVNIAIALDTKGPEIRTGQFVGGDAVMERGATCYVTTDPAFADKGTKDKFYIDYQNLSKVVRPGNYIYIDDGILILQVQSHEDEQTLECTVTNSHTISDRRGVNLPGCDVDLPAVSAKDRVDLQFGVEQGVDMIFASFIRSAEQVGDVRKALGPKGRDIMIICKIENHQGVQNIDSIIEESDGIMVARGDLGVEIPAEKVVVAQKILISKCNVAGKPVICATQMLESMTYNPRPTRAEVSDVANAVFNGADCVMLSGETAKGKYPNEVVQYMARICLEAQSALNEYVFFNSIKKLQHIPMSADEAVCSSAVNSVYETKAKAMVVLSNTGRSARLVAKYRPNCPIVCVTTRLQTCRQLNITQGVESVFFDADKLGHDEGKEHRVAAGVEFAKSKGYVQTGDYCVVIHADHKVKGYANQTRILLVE
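qHTS format; LmPK 0.1 nM; substrates PEP 0.5 mM and ADP 0.1 mM. One-hour room-temperature incubation, then coupled luciferase luminescence; 0.5 nM enzyme wells mark activation.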
SARS PLP yeast – blocks SARS-CoV papain-like protease in a yeast assay. S. cerevisiae expressing SARS-CoV PLpro, growth rescue. Potency, µM (top dose mostly 32.9 µM), without a hit: at the highest dose activity, positive = growth rescue, hits mostly activators. hit rate 0.19% among 330,000. AID 485353; further: potency means the concentration at half of the fitted maximal effect; 0% is about no effect; nearly all actives have a fitted effect of over 55% in size
TbPYK inhibitor – T. brucei pyruvate kinase inhibition | Potency, µM (highest dose often 76.8 µM), without a hit: top-dose activity, negative = inhibition, actives largely listed as inhibitors | hit rate 0.12% among 410,000 | TbPYK enzyme, Kinase-Glo Plus ATP luminescence, 45 min; active means well fitted curve in the direction sought with a large enough effect; inconclusive means small, poorly fitted or top-dose-only effect, or another doubt; inactive means no such curve, though single readings can be large; an effect the other way counts as inactive or inconclusive; further: potency means the concentration at half of the fitted maximal effect; on the % scale 0 is the no-effect control and ±100 the full control effect; nearly all actives have a fitted effect of over 50% in size
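Assay buffer: 50 mM TEA pH 7.2, 100 mM KCl, 10 mM MgCl2, 0.05% BSA, 0.01% Tween-20. Pyruvate kinase from T. brucei plus substrate met compound, then ADP (130 uM final). Luminescence was read post 45 min RT.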
NS1 function inh – inhibitors of influenza NS1 protein function | Potency, µM (doses to about 46.1 µM), without a hit: top-dose activity, positive = more growth | hit rate 0.4% among 270,000 | AID 2326; further: potency means the concentration at half of the fitted maximal effect; actives are rising curves; nearly all actives have a fitted effect of over 50% in size
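Read-out: OD600 growth recovery of NS1-expressing budding yeast. Cells grown overnight at 30C in -URA glucose medium, washed, resuspended and diluted 1:100 in 2% galactose assay medium, pH 6.0. Same strain lacking NS1 served as positive control.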
Cycloheximide cs – affects cycloheximide protein synthesis inhibition readout, counter-screen; max response, %; cell reporter, cycloheximide protein synthesis inhibition counterscreen; hit rate 12% among 300,000; in the data active means max response mostly above about 13%, no sharp cut-off; inactive means mostly below about 14%; further: read at 38.3 µM for the half of the compounds with a filed dose; 0% is about no effect
Numbers without * were called inactive; ? = inconclusive; nt = not tested or not shown; + = active, no number; [ ] = dose if it differs, or a comment. Unless noted, the call rests on the fitted dose curve.

SMILES | Shiga inhibitor | LmPK inh | SARS PLP yeast | TbPYK inhibitor | NS1 function inh | Cycloheximide cs
CCOC(=O)c1cnc(SCC(C)C)nc1N | + | -5% | 8% | 0% | -47% | 52*
COc1cc(/C=N/Nc2ccccn2)ccc1OCC(C)C | 62* | -5% | -2% | -6% | nt | 34*
CCOc1ccccc1C(=O)N(Cc1ccco1)Cc1ccco1 | nt | nt | nt | -8% | nt | nt
Oc1ccc(/C=N/NC(=S)N/N=C/c2ccc(O)cc2)cc1 | 62* | ? | 0% | -20% | 17% | 40*
O=C(COc1ccccc1Cl)N1CCN(c2ccccn2)CC1 | nt | nt | -1% | -1% | nt | nt
COc1cccc(NC(=O)Cn2c3ccccc3c3nc4n(c(=O)c32)CCCS4)c1 | 15 | 3% | 14% | 4% | 2% | 13
O=C(Nc1cc(Br)ccc1O)c1cc(-c2ccccc2)on1 | 27 | 0% | 3% | 0% | 5% | 14*
CCOC(=O)c1c(C)n(Cc2ccc3c(c2)OCO3)c2ccc(O)cc12 | 38 | -4% | 0% | nt | -19% | 30*
CCC(C)[C@@H](NC(=O)OC(C)(C)C)c1nnc(S(=O)(=O)Cc2cccc(C)c2)o1 (stereo partly drawn) | 77* | 4% | -13% | -4% | -66% | 31*
COc1ccc(CNC(=O)CCc2c(C)nc3c4cccnc4nn3c2C)cc1 | nt | nt | nt | 2% | nt | nt
CC(=O)N(C)c1ccc(NC(=S)Nc2cccc3ccccc23)cc1 | 83* | -1% | 9% | 0% | 15% | 44*
O=C(NCCCc1ccccc1)c1ccncc1 | -9 | -1% | 3% | 0% | -9% | 9
Cc1cccc(OCC(=O)Nc2ccc(C(=O)Nc3ccccc3C(=O)O)cc2)c1 | nt | nt | nt | -14% | nt | nt
COc1ccc(NC(=O)N2CC3(CCNCC3)C2)cc1 | nt | nt | nt | -9% | nt | nt
Cc1noc(C)c1C(=O)N1CCC2(CC1)CCN(c1cccc(-c3ccccc3)c1)CC2 | nt | nt | nt | -6% | nt | nt
CC(C)(C)C(=O)c1sc(Nc2ccccc2)nc1N | 68* | -4% | -13% | -4% | -14% | 59*
O=C(NC(=S)Nc1ccccc1O)c1ccc(Cl)cc1Cl | 94* | -4% | -6% | -1% | -87% | 30*
Cc1cc(C)c2cc3c(N)c(C(=O)N4CCOCC4)sc3nc2c1 | -3 | 3% | 2% | -15% | 4% | -1
Cc1sc(NC(=O)C2CC(=O)N(Cc3ccco3)C2)nc1-c1ccccc1 (stereo not drawn) | nt | nt | nt | -7% | nt | nt
CCOc1cccc(/C(O)=C2/C(=O)C(=O)N(CCOC)C2c2ccco2)c1 (stereo not drawn) | 45* | -11% | 6% | 4% | -1% | 20*
COc1cc(/C=C(/C#N)C(=O)Nc2ccccc2)c(Br)cc1OCc1ccc(C(=O)O)cc1 | 11 | 1% | -1% | -1% | 2% | 7
Cc1nc(Cl)sc1C(=O)Nc1ccc(C(F)(F)F)cc1 | nt | 2% | -3% | 4% | -46% | 20*
CCCCNC(=O)NNC(=O)c1ccoc1C | 62* | 4% | 3% | 10% | 2% | 53*
COCCOC(=O)Cn1nnc2sc(-c3ccccc3)cc2c1=O | nt | nt | nt | 1% | nt | nt
COc1cccc(C(=O)O/N=C(\N)c2ccccn2)c1OC | -6 | -20% | -3% | ? | -4% | 10
SMILES | Shiga inhibitor | LmPK inh | SARS PLP yeast | TbPYK inhibitor | NS1 function inh | Cycloheximide cs
COc1cccc(-c2nc(-c3ccc(NC(=O)Cc4ccccc4OC)cc3)no2)c1 | 43* | 2% | 3% | 5% | 1% | 22*
O=C(/C=C/c1ccc([N+](=O)[O-])cc1)Nc1cccnc1 | 112* | -20% | 0% | -7% | 13% | 43*
CCCN1C(=S)c2ccccc2C1c1ccccc1 (stereo not drawn) | -5 | 3% | 2% | -3% | ? | 2
CC1(C(=O)NS(=O)(=O)C2CC2)CCN(C(=O)c2cc(F)cc(F)c2)C1 (stereo not drawn) | nt | nt | nt | -1% | nt | nt
CC(C)ON(C(C(=O)NO)C(C)C)S(=O)(=O)c1ccc(-c2ccccc2)cc1 (stereo not drawn) | 33 | nt | nt | nt | nt | -4
COc1ccc2c(c1)Cc1sc(NC(C)=O)nc1-2 | 72* | -30% | -6% | ? | -9% | 40*
N/C(=N\OC(=O)c1cc(Br)ccc1Cl)c1cccnc1 | 23 | -1% | 0% | 4% | 0% | 9
COCCn1c(C)cc(C(=O)COC(=O)c2ccc(S(=O)(=O)N(C)C)cc2)c1C | nt | nt | -2% | 4% | nt | nt
CCC(Oc1ccccc1)C(=O)N(CC)CC(=O)NCc1ccc(F)cc1 (stereo not drawn) | nt | nt | -4% | -14% | nt | nt
Cc1cccc(NC(=S)NCc2cccs2)c1C | -13 | 1% | ? | 4% | -2% | 22*
Cc1ccc(S(=O)(=O)N2CCC(C(=O)OCC(=O)N(Cc3ccccc3)C(C)(C)C)CC2)cc1C | nt | nt | -2% | 1% | nt | nt
Cc1cc(O)c(NC(=O)c2cccc([N+](=O)[O-])c2)cc1C | 47* | 3% | 0% | 1% | 3% | 22*
CN(C)/C=C1\N=C(c2ccc(Cl)cc2Cl)OC1=O | 20 | -1% | 2% | 2% | -10% | 21*
O=c1c2c3c(sc2nc2n1CCCC2)CCCC3 | 42* | -7% | -75% | -3% | -30% | 19*
CN(C)c1ccc(-c2ccc3c(=O)c4ccccc4n(C)c3c2)cn1 | 87* | -8% | -4% | 0% | -42% | 58*
CN(CCC#N)C(=O)CSc1ncnc2sc(-c3ccccc3)cc12 | 62* | 6% | 1% | -3% | -9% | 31*
CCc1ccc(C(=O)COC(=O)C(CCSC)NC(=O)c2ccccc2)cc1 (stereo not drawn) | + | 7% | 8% | -1% | -5% | 22*
C=CCNc1nc(-c2cccs2)c(CC(=O)O)s1 | -1 | 4% | 0% | -7% | -38% | -2
Nc1nnc(-c2ccc(Cl)c(Cl)c2)s1 | 21 | -2% | -5% | -6% | nt | 25*
CN(C)/C=C1/N=C(c2ccccc2)OC1=O | 13 | 4% | 1% | -6% | 2% | 11
Cn1c(CO)cnc1SCC(=O)c1ccc(F)cc1 | 75* | -2% | 1% | 0% | -2% | 24*
Cc1ccc(CNC(=O)c2cc(COc3c(F)cccc3F)on2)s1 | 21 | -4% | -2% | -7% | -2% | 0
c1ccc(CNc2nc3ccccc3[nH]2)cc1 | 174 | -8% | 0% | 11% | 2% | 26*
O=C(NCCCc1ccccc1)c1ccccc1 | 76* | -4% | ? | 7% | -11% | 40*
CCOCCn1ccc2c(OCC(=O)Nc3cc(C(F)(F)F)ccc3Cl)cccc2c1=O | nt | nt | nt | -6% | nt | nt
NC(=O)COC(=O)c1ccc(Oc2ccccc2)cc1 | 34 | 1% | 4% | 0% | -60% | 28*
COC(=O)c1ccccc1NC(=S)NC(NC(=O)c1ccco1)C(Cl)(Cl)Cl (stereo not drawn) | -2 | 6% | 0% | ? | 19% | 18
CCN(CC)c1ccc(C(=O)Nc2ccccc2)cc1[N+](=O)[O-] | 67* | -1% | -4% | 5% | -39% | 37*
CCOc1cccc(/C(O)=C2/C(=O)C(=O)N(Cc3cccnc3)C2c2ccco2)c1 (stereo not drawn) | 50 | 0% | -26% | -5% | -2% | 22*
